High-throughput results deposited in PubChem BioAssay by National Center for Advancing Translational Sciences (NCATS).
SMN2 splice up: qHTS Assay for Enhancers of SMN2 Splice Variant Expression; HEK293 SMN2-luciferase splicing reporter, luminescence, 30-36 h; Potency, µM (highest dose often 46.1 µM), most hits filed as activators; 210,000 tested, 2.8% active; AID 1458, 2008; also: nearly all actives have a fitted effect of over 55% in size
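HEK293 cells carry an SMN2 […]–luciferase reporter in which exon 7 inclusion puts luciferase in frame. Cells were plated 10-12 h before compound addition, then incubated 30-36 h at 37C. ONE-Glo luminescence was read; sodium butyrate at 4.5 mM final served as control.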
NPC1 prom act: qHTS Assay for NPC1 Promoter Activators. Potency, µM (titrated, usually from 9.22 µM), hits mostly activators. 320,000 tested, 2.4% active. AID 485313, 2010. Huh7 NPC1 promoter luciferase reporter, 24 h; also: nearly all actives have a fitted effect of over 60% in size
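Huh7 cells stably carrying NPC1 promoter–luciferase, plated in Opti-MEM with 10% FBS for 2 h, were exposed to compound in DMSO for 24 h at 37 °C; luciferase reagent was added for 10 min and luminescence read.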
ELG1 genotoxic: qHTS screen for small molecules that induce genotoxicity in human embryonic kidney (HEK293T) cells expressing luciferase-tagged ELG1; HEK293T ELG1-luciferase reporter, luminescence, 16 h; 330,000 tested, 1.3% active; Potency, µM (doses to about 46 µM), hits mostly activators; also: nearly all actives have a fitted effect of over 60% in size
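DMSO vehicle served as control against compound-treated ELG1-luciferase HEK293T cells; exposure lasted 16 hr at 37 °C and 5% CO2, followed by ONE-Glo luminescence detection after 30 min.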
FLuc counter: qHTS profiling assay for firefly luciferase inhibitor/activator using purifed enzyme and Km concentrations of substrates (counterscreen for miR-21 project). Luciferin 4-monooxygenase (Photinus pyralis), P08659. purified FLuc, Km substrates, luminescence inhibition. Potency, µM (doses to about 57.5 µM), usual class: inhibitors. 360,000 tested, 6.9% active; also: nearly all actives have a fitted effect of over 55% in size
Target sequence (P08659 whole entry, looked up): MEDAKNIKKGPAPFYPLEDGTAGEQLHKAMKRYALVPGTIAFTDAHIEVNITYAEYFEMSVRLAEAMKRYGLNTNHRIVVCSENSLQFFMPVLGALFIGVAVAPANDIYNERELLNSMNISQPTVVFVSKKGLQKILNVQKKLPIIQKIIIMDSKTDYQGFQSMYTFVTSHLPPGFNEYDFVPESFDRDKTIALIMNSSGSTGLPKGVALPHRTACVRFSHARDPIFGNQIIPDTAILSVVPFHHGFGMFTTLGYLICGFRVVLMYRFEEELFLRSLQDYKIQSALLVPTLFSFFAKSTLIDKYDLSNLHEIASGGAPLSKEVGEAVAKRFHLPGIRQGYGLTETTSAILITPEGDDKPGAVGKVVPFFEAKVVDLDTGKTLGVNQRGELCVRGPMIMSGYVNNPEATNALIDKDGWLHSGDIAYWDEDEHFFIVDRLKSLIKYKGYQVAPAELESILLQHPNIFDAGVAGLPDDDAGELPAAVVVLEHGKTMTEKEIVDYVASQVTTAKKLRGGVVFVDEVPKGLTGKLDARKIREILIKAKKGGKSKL
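Biochemical qHTS of compounds, final roughly 60 µM downward over six points, against 10 nM purified firefly luciferase using Km concentrations of substrates (10 uM D-luciferin, 10 uM ATP) in Tris acetate pH 7.5 buffer; luminescence output.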
Rab9 promoter act: qHTS Assay for Rab9 Promoter Activators; Huh7 Rab9 promoter-luciferase reporter, luminescence, 24 h; Potency, µM (titrated, usually from 9.22 µM), hits mostly activators; 320,000 tested, 2.8% active; also: nearly all actives have a fitted effect of over 60% in size
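Luminescence from Amplite-detected luciferase (10 minutes, ambient) reports Rab9 promoter activation. Before that, stable Rab9-luciferase Huh7 cells (1500/well, reduced-serum OP-MEM I plus 10% FBS) were exposed to compound for 24 hours at 37C.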
A number is an active result; - = inactive; ? = inconclusive; . = no result shown; [ ] = remark or other dose. In the library only some 7.4% were active in any assay of this set; here they are far more common. Calls follow the shape of the dose curve; as a rule, active = well fitted curve in the direction sought with a large enough effect; inconclusive = small, poorly fitted or top-dose-only effect, or another doubt; inactive = no such curve, though single readings can be large; an effect the other way counts as inactive or inconclusive.

SMILES | SMN2 splice up | NPC1 prom act | ELG1 genotoxic | FLuc counter | Rab9 promoter act
COc1ccc(-c2nc(C)c(CCNC(=O)c3ccc(F)c(F)c3)s2)cc1 | . | . | . | 21µM | .
CCN1CCN(C(c2ccccc2)c2sc3nc(-c4ccco4)nn3c2O)CC1 (stereo not drawn) | . | . | . | - | .
Cc1cc(=O)n2[nH]c(NC(=O)c3cccc(Cl)c3)nc2n1 | - | . | . | - | .
CC(C)CCn1cnc2c(oc3nc4c(cc32)CCCC4)c1=O | . | 0.501µM | ? | 1.69µM | 0.447µM
Cc1ccc(C(=O)Nc2nccc(-c3cccs3)n2)cc1 | - | - | - | 13µM | -
CCc1ccc(OCC(=O)N/N=C(\C)c2ccc3c(c2)OCCO3)cc1 | - | - | - | ? | -
c1ccc(-c2csc(N3CCCCCC3)n2)cc1 | ? | - | 18.4µM | 15.1µM | -
Cn1cc(/C=C2\SC(=S)N(NC(=O)c3ccccc3Cl)C2=O)c2ccccc21 | - | - | - | 27µM | -
NCCC[C@@H](CC(=O)N[C@@H]1CCCC[C@H]1C(=O)N[C@H](CC(=O)N[C@@H](CCC(=O)O)CC(=O)O)Cc1c[nH]c2ccccc12)NC(=O)C[C@H](Cc1c[nH]c2ccccc12)NC(=O)[C@@H]1CCCC[C@H]1N | - | . | . | . | .
O=C(NC(=O)c1ccccc1F)OCc1ccc(Cl)cc1Cl | . | - | - | 12µM | -
COc1ccc(Nc2cc(Nc3ccccc3)ncn2)cc1 | . | 2µM | ? | ? | 2µM
O=C(Nc1ccc2c(c1)oc1ccccc12)c1cccnc1 | - | ? | - | 6µM | ?
C=CCc1cc(/C=C/c2nc(O)c([N+](=O)[O-])c(=O)[nH]2)cc(OC)c1O | - | - | - | 16.9µM | -
COc1ccc(-c2noc(-c3cccc(Cl)c3)n2)cc1OC | ? | ? | ? | ? | -
COc1ccc(OC)c(CNC(=O)c2ccc(NC(=O)c3nsc4ccccc34)cc2)c1 | . | . | . | 6.75µM | .
Cc1ccccc1NCC(=O)N/N=C\c1ccc2c(c1)OCO2 | - | - | - | ? | -
CCC(Oc1ccccc1)C(=O)N(CC)CC(=O)NCc1ccc(F)cc1 (stereo not drawn) | . | - | - | - | -
COc1ccc(S(=O)(=O)N2CCC(n3c(C(F)(F)F)nc4cccnc43)CC2)cc1OC | . | . | . | - | .
Cc1cc(C(=O)NCc2ccccc2Cl)c2c(C)nn(-c3ccccc3)c2n1 | . | . | . | - | .
COc1cccc(CSc2nnc(-c3ccc(F)cc3)o2)c1 | - | - | - | -[2.3 µM] | -
O=C1COc2ccc(-c3cc(-c4ccccc4)c4c(n3)-c3cc(Cl)ccc3OC4)cc2N1 | - | . | . | - | .
COc1ccc2nc(NC(=O)c3cccc(S(=O)(=O)N4CCOCC4)c3)sc2c1 | - | - | - | 11µM | -
CN(C)c1ccc(-c2ccc3c(=O)c4ccccc4n(C)c3c2)cn1 | . | 2.5µM | 16µM | 4.8µM | 2.2µM
Cc1ccc(-n2nc3ccc(N)cc3n2)cc1 | 3.2µM | ? | 1.4µM | 0.54µM | 0.5µM
COc1ccc(-c2nc(NC(C)=O)sc2-c2ccc(OC)cc2)cc1 | - | - | - | - | -
SMILES | SMN2 splice up | NPC1 prom act | ELG1 genotoxic | FLuc counter | Rab9 promoter act
Cc1cnc(C(=O)Nc2ccc(C(=O)N(C)C3CCCCC3)cc2)cn1 | - | - | - | - | -
CCOC(=O)c1sc(-c2cccs2)nc1C | - | - | - | 17µM | -
Cc1ccc(NC(=O)c2cncc(Br)c2)cc1S(=O)(=O)N(C)C | 11µM | ? | ? | 9.5µM | ?
Cc1ccccc1C(=O)Nc1cccc(NC(=O)c2ccccc2[N+](=O)[O-])c1 | . | - | - | ? | -
O=C(O)CN1C(=O)/C(=C/C=C/c2ccccc2)SC1=S | - | ? | - | 2.7µM | -
COC(=O)c1ccc(C(=O)OC)c(N)c1 | - | - | - | ? | -
Cc1ccc(CSc2nc(-c3ccccc3C)nc3c2Cc2c(CO)cnc(C)c2O3)cc1 | . | . | . | - | .
CCCCCCCCCCCCC/C=C/[C@@H](O)C(CO)NC(C)=O (stereo partly drawn) | - | . | . | . | .
O=C(CCS(=O)(=O)c1ccccc1)Nc1cccc(-c2nc3ccccc3s2)c1 | - | ? | ? | 6.7µM | ?
Oc1ccc2ccccc2c1/C=N/Nc1nnc(-c2ncc[nH]2)c2ccccc12 | - | - | - | 3.4µM | -
O=C(COC(=O)c1ccc(Br)o1)Nc1ccc(Br)cc1 | . | - | - | - | -
CCOC(=O)c1ccc(NC(=O)CC2C(=O)N(c3ccc(C)cc3)C(=O)N2C2CCCC2)cc1 (stereo not drawn) | . | . | . | - | .
Cc1ccc(-c2nnc(COc3cccc(-n4cnnn4)c3)o2)cc1 | - | - | - | 19µM | -
Cc1ccc(OCc2nnc(-c3ccccc3)o2)cc1 | - | . | . | 17µM | .
O=C(O/N=C1\CCS(=O)(=O)c2sccc21)c1ccc(F)cc1 | - | - | - | ? | -
COc1ccc(NC(=O)c2ccccc2NC(=O)c2ccccc2)cc1 | . | - | - | ? | -
CCCN(CCC)CC(O)Cn1cc(/C=C/C(=O)c2ccc(OCC)cc2)c2ccccc21 (stereo not drawn) | - | . | . | - | .
Cc1ccc(NC(=O)c2ccc(Cl)c(NC(=O)c3cccs3)c2)cc1 | . | - | - | 11µM | -
CCc1ccc(NC(=O)CN2C(=O)c3ccccc3Sc3ccc(C(=O)N4CCCC4)cc32)cc1 | . | . | . | - | .
CCOC(=O)c1sc2nc3c(cc2c1N)COC(C)(C)C3 | 11µM | 2.8µM | ? | 6.7µM | 2.5µM
Cc1ccc(NNS(=O)(=O)c2ccc(C)cc2)cc1 | - | - | - | 21µM | -
COc1ccc(N2CCN(C(=O)COc3ccc4ccccc4c3)CC2)cc1 | - | - | - | - | -
O=C(NCc1cccnc1)c1cnc2n(c1=O)CCS2 | - | - | - | - | -
Clc1ccc(/C=C/c2nc3ccccc3[nH]2)c(Cl)c1 | 0.56µM | 0.71µM | ? | 0.067µM | 0.4µM
COc1ccc(-c2nc(C)c(CCNC(=O)c3cccc(C)c3)s2)cc1OC | . | . | . | 24µM | .
SMILES | SMN2 splice up | NPC1 prom act | ELG1 genotoxic | FLuc counter | Rab9 promoter act
COc1ccc(-c2csc(Nc3ncccn3)n2)cc1C | . | 0.71µM | ? | - | 0.18µM
COc1cc(CNC(=O)c2cccc(COc3ccc(Cl)cc3)c2)cc(OC)c1 | 2.5µM | 0.71µM | ? | 11µM | 0.22µM
Cc1cccc(-n2ncc3c(N4CCCCCC4)ncnc32)c1 | . | . | . | 0.6µM | .
O=C(N/N=C/c1ccc(OC(F)F)cc1)c1ccc(Br)cc1 | - | - | - | ? | -
CCOc1ccc(NC(=O)CN(c2ccc(C)cc2)S(=O)(=O)c2cccs2)cc1 | - | . | . | - | .
N/C(=N\OC(=O)COc1cc(Cl)c(Cl)cc1Cl)c1ccccn1 | 11µM | 0.79µM | ? | 2.4µM | 1.1µM
Cc1ccc(-c2nc3ccc([N+](=O)[O-])cc3[nH]2)cc1 | 1.3µM | 1.6µM | ? | 0.85µM | 1.6µM
CC(C)c1ccc(C(CC(=O)O)NC(=O)c2cccs2)cc1 (stereo not drawn) | - | - | - | - | -
O=C(CC(Nc1ccc(Cl)cc1)C(=O)O)c1ccccc1 (stereo not drawn) | 17.8µM | 2.82µM | 16.4µM | 1.69µM | 2.24µM
O=C(CC(=O)c1ccccc1)Nc1ccc(Cl)cc1 | . | ? | - | 15.1µM | ?
O=C(Nc1ccc(N2CCCCCC2)cc1)c1ccc[nH]1 | . | 1.12µM | ? | . | 0.398µM
Cc1cnc(C(=O)Nc2ccc(F)cc2)cn1 | 13µM | 2.5µM | ? | 24µM | ?
Cc1ccc(N=Nc2cc(C)ccc2O)c(C)c1 | . | ? | ? | 4.78µM | ?
O=C(N/N=C/c1cccc([N+](=O)[O-])c1)c1ccc2c(c1)OCCO2 | 22µM | 3.5µM | ? | 1.3µM | 2.2µM
Cc1ccc(-c2cc(C(=O)Nc3ccc4c(c3)OCCO4)c3ccccc3n2)cc1 | 11.2µM | - | - | 9.53µM | -
c1csc(CNc2ncncc2-c2ccc3c(c2)OCO3)c1 | - | . | . | . | .
